Holding throughout (assay): PBM; 200 nM protein, PBS
Common to all, as to details: dsDNA, one strand shown

Assay [1] has as its target NKX2-5 (Homo sapiens, UniProt P52952 125-210, R139K).
For assay [2], the target named is NKX2-5 (Homo sapiens, UniProt P52952 125-210).
Assay [3] has as its target HOXB9 (Homo sapiens, UniProt P17482 171-250, T197M).
In assay [4] the target is HOXC9 (Homo sapiens, UniProt P31274 178-260, K195R).
For assay [5], the target named is T1, VENTX (Homo sapiens, UniProt O95231 78-163).
T1 sequence: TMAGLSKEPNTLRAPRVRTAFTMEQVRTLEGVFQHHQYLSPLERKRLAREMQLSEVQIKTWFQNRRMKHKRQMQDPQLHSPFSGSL

Assay [6] deals with T2, PAX4 (Homo sapiens, UniProt O43316 9-242, R200K).
T2 sequence: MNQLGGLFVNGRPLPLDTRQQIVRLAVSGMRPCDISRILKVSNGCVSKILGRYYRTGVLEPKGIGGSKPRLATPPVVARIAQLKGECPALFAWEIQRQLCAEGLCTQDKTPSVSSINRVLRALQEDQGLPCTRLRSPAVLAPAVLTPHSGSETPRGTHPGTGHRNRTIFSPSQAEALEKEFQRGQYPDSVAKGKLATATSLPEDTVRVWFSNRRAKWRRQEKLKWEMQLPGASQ

Assay [7] concerns the target T3, VENTX (Homo sapiens, UniProt O95231 78-163, Y115F).
T3 sequence: T1 sequence with Y38F

The target of assay [8] is T4, PAX4 (Homo sapiens, UniProt O43316 9-242).
T4 sequence: T2 sequence with K192R

Assay [9] addresses HOXB9 (Homo sapiens, UniProt P17482 171-250).
In assay [10] the target is T5, PAX4 (Homo sapiens, UniProt O43316 9-242, R200Q).
T5 sequence: T2 sequence with K192Q

In assay [11] the target is HOXC9 (Homo sapiens, UniProt P31274 178-260, R193K).
Sequence of HOXC9 (Homo sapiens, UniProt P31274 178-260, R193K) (P31274 178-260 R193K): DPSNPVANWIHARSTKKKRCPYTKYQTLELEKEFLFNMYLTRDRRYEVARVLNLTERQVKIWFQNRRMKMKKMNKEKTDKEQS
Assay [12] deals with T6, PAX4 (Homo sapiens, UniProt O43316 9-242, F177V).
T6 sequence: T2 sequence with F169V, K192R

The target of assay [13] is HOXC10 (Homo sapiens, UniProt Q9NYD6 254-340, K271E).
Sequence of HOXC10 (Q9NYD6 254-340 K271E): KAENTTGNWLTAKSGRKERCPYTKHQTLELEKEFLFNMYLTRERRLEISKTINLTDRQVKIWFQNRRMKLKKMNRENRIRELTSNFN
Assay [14] has as its target T7, PAX4 (Homo sapiens, UniProt O43316 9-242, F177Y).
T7 sequence: T2 sequence with F169Y, K192R

The target in assay [15] is VAX1 (Homo sapiens, UniProt Q5SQQ9 86-172).
Sequence of VAX1 (Q5SQQ9 86-172): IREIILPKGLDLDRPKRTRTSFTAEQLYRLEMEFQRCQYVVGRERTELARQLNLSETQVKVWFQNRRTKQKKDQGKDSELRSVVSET
Assay [16] addresses HOXB9 (Homo sapiens, UniProt P17482 171-250, R186Q).
The target of assay [17] is HOXC9 (Homo sapiens, UniProt P31274 178-260, R222W).
Sequence of HOXC9 (Homo sapiens, UniProt P31274 178-260, R222W) (P31274 178-260 R222W): as the sequence (P31274 178-260 R193K) above, with K16R, R45W counted along it
The target of assay [18] is T8, PAX4 (Homo sapiens, UniProt O43316 9-242, R227W).
T8 sequence: T2 sequence with K192R, R219W

The target in assay [19] is HOXA2 (Homo sapiens, UniProt O43364 129-215, Y150S).
Sequence of HOXA2 (Homo sapiens, UniProt O43364 129-215, Y150S) (O43364 129-215 Y150S): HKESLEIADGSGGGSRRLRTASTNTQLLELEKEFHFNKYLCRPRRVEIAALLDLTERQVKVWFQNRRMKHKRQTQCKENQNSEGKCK
The target of assay [20] is HOXA2 (Homo sapiens, UniProt O43364 129-215).
Sequence of HOXA2 (Homo sapiens, UniProt O43364 129-215) (O43364 129-215): as the sequence (O43364 129-215 Y150S) above, with S22Y counted along it

Numbering of substitutions follows the chain as printed.

Sequence of HOXB9 (Homo sapiens, UniProt P17482 171-250, T197M) (P17482 171-250 T197M): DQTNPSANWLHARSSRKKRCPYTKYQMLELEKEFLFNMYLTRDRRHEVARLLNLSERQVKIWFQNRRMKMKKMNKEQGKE
Sequence of HOXB9 (Homo sapiens, UniProt P17482 171-250) (P17482 171-250): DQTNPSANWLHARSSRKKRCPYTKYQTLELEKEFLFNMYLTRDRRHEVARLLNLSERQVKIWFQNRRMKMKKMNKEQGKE
Sequence of HOXC9 (Homo sapiens, UniProt P31274 178-260, K195R) (P31274 178-260 K195R): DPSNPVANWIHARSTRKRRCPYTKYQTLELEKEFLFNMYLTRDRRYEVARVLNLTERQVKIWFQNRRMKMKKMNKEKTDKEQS
Sequence of HOXB9 (Homo sapiens, UniProt P17482 171-250, R186Q) (P17482 171-250 R186Q): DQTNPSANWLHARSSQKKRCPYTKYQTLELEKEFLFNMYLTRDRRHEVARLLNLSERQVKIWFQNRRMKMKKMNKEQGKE
Sequence of NKX2-5 (Homo sapiens, UniProt P52952 125-210) (P52952 125-210): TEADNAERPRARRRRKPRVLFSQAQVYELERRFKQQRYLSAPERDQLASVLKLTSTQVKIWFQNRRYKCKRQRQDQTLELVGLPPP
Sequence of NKX2-5 (Homo sapiens, UniProt P52952 125-210, R139K) (P52952 125-210 R139K): as the sequence (P52952 125-210) above, with R15K counted along it

Regarding CCGGAGAC, the binding signal in assay [1] is 8.74 upbm affinity estimate (log intensity, higher = more binding, comparable within an allelic series); in assay [2], 8.76 upbm affinity estimate (log intensity, higher = more binding, comparable within an allelic series).

For the sequence ATTAATTA, the binding signal is 10.6 upbm affinity estimate (log intensity, higher = more binding, comparable within an allelic series) in [3]; 13.3 upbm affinity estimate (log intensity, higher = more binding, comparable within an allelic series) in [4]; 13.2 upbm affinity estimate (log intensity, higher = more binding, comparable within an allelic series) in [5]; 12.2 upbm affinity estimate (log intensity, higher = more binding, comparable within an allelic series) in [6]; 12.5 upbm affinity estimate (log intensity, higher = more binding, comparable within an allelic series) in assay [7]; 12.8 upbm affinity estimate (log intensity, higher = more binding, comparable within an allelic series) in [8]. In addition, the binding signal was 12.6 upbm affinity estimate (log intensity, higher = more binding, comparable within an allelic series) in assay [9]; 12.8 upbm affinity estimate (log intensity, higher = more binding, comparable within an allelic series) in [10]; 13.2 upbm affinity estimate (log intensity, higher = more binding, comparable within an allelic series) in assay [11]; 11.1 upbm affinity estimate (log intensity, higher = more binding, comparable within an allelic series) in assay [12]; 12.7 upbm affinity estimate (log intensity, higher = more binding, comparable within an allelic series) in assay [13]; 11.6 upbm affinity estimate (log intensity, higher = more binding, comparable within an allelic series) in assay [14]. In addition, the binding signal in assay [15] is 13.8 upbm affinity estimate (log intensity, higher = more binding, comparable within an allelic series); in assay [16], 12.3 upbm affinity estimate (log intensity, higher = more binding, comparable within an allelic series); in assay [17], 11.5 upbm affinity estimate (log intensity, higher = more binding, comparable within an allelic series); in [18], 11.4 upbm affinity estimate (log intensity, higher = more binding, comparable within an allelic series); in assay [19] it was 11.1 upbm affinity estimate (log intensity, higher = more binding, comparable within an allelic series); in assay [20], 13.3 upbm affinity estimate (log intensity, higher = more binding, comparable within an allelic series).

On to GTTAATTA, for which the binding signal was 10.3 upbm affinity estimate (log intensity, higher = more binding, comparable within an allelic series) in assay [3]; 12.9 upbm affinity estimate (log intensity, higher = more binding, comparable within an allelic series) in assay [4]; 13 upbm affinity estimate (log intensity, higher = more binding, comparable within an allelic series) in assay [5]; 12.1 upbm affinity estimate (log intensity, higher = more binding, comparable within an allelic series) in assay [6]; 12.3 upbm affinity estimate (log intensity, higher = more binding, comparable within an allelic series) in assay [7]; 12.7 upbm affinity estimate (log intensity, higher = more binding, comparable within an allelic series) in assay [8]. Further, the binding signal is 12 upbm affinity estimate (log intensity, higher = more binding, comparable within an allelic series) in assay [9]; 12.5 upbm affinity estimate (log intensity, higher = more binding, comparable within an allelic series) in [10]; 12.8 upbm affinity estimate (log intensity, higher = more binding, comparable within an allelic series) in [11]; 10.9 upbm affinity estimate (log intensity, higher = more binding, comparable within an allelic series) in [12]; 12.3 upbm affinity estimate (log intensity, higher = more binding, comparable within an allelic series) in assay [13]; 11.4 upbm affinity estimate (log intensity, higher = more binding, comparable within an allelic series) in assay [14]. Moreover, the binding signal in assay [15] was 13.8 upbm affinity estimate (log intensity, higher = more binding, comparable within an allelic series); in assay [16], 11.8 upbm affinity estimate (log intensity, higher = more binding, comparable within an allelic series); in [17], 11.1 upbm affinity estimate (log intensity, higher = more binding, comparable within an allelic series); in assay [18], 11.3 upbm affinity estimate (log intensity, higher = more binding, comparable within an allelic series); in assay [19], 10.9 upbm affinity estimate (log intensity, higher = more binding, comparable within an allelic series); in assay [20], 13.2 upbm affinity estimate (log intensity, higher = more binding, comparable within an allelic series).

In the case of GCAACGCA, the binding signal in assay [1] was 9.03 upbm affinity estimate (log intensity, higher = more binding, comparable within an allelic series); in [2], 8.99 upbm affinity estimate (log intensity, higher = more binding, comparable within an allelic series).

For ATTAATTG, the binding signal in assay [3] was 10.3 upbm affinity estimate (log intensity, higher = more binding, comparable within an allelic series); in [4], 12.8 upbm affinity estimate (log intensity, higher = more binding, comparable within an allelic series); in assay [5] it was 12.8 upbm affinity estimate (log intensity, higher = more binding, comparable within an allelic series); in assay [6], 11.8 upbm affinity estimate (log intensity, higher = more binding, comparable within an allelic series); in assay [7], 11.9 upbm affinity estimate (log intensity, higher = more binding, comparable within an allelic series); in [8], 12.4 upbm affinity estimate (log intensity, higher = more binding, comparable within an allelic series). The binding signal is 12.2 upbm affinity estimate (log intensity, higher = more binding, comparable within an allelic series) in [9]; 12.2 upbm affinity estimate (log intensity, higher = more binding, comparable within an allelic series) in assay [10]; 12.7 upbm affinity estimate (log intensity, higher = more binding, comparable within an allelic series) in [11]; 10.7 upbm affinity estimate (log intensity, higher = more binding, comparable within an allelic series) in assay [12]; 12.2 upbm affinity estimate (log intensity, higher = more binding, comparable within an allelic series) in [13]; 11.2 upbm affinity estimate (log intensity, higher = more binding, comparable within an allelic series) in [14]. Besides, the binding signal in assay [15] was 13.2 upbm affinity estimate (log intensity, higher = more binding, comparable within an allelic series); in [16], 11.8 upbm affinity estimate (log intensity, higher = more binding, comparable within an allelic series); in assay [17], 11.2 upbm affinity estimate (log intensity, higher = more binding, comparable within an allelic series); in [18], 11 upbm affinity estimate (log intensity, higher = more binding, comparable within an allelic series); in assay [19], 11 upbm affinity estimate (log intensity, higher = more binding, comparable within an allelic series); in [20], 12.6 upbm affinity estimate (log intensity, higher = more binding, comparable within an allelic series).

(Values after publication PMC11006913.)
